Compounds without any hit were thinned out: in the full panel of roughly 83,000, 20% have a hit.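 Interpretation: 100, growth as untreated; towards 0, rising growth inhibition; 0, no net growth; 0 to -100, cell death. Compounds scoring below 10 were considered active.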 Values without a mark were called inactive. The source made the active and inactive calls.

The assay relates to HL-60(TB) leukemia. The experiment in a line: NCI-60 one-dose screen, 48 h (100 = growth as untreated, 0 = no growth, -100 = all killed). The following applies: 10 µM unless noted.

For the compound `CCn1c(Sc2nnc(NC(=O)CSC(=S)N3CCCCC3)s2)nc2c1c(=O)n(C)c(=O)n2C`, the growth was 95%.

Turning to `CC(=O)Nc1ccc(C(=O)COc2ccc(/C=C3\CCc4ccccc4C3=O)cc2)cc1`, the growth is 102%. `CC(=O)c1ccc(-n2cc(CN3CCN(c4cc5c(cc4F)c(=O)c(C(=O)O)cn5C4CC4)CC3)nn2)cc1`: the growth is 99%. The figure for `O=C(Nc1cccc(-c2nc3ccccc3[nH]2)c1)c1cccc(NC(=O)c2ccco2)c1` is 88.9%. On to `C=C(C)[C@@H]1CC[C@]2(CN)CC[C@]3(C)[C@H](CC[C@@H]4[C@@](C)(CCCN)[C@H](C(=C)C)CC[C@]43C)[C@@H]12`, for which the growth is 53.3%. With `COC(=O)C(Cc1cn(C(C)=O)c2ccccc12)P(=O)(OC)OC` (centres undefined), the growth is 97.5%. `COc1ccc(OC)c2c1C(=O)CC2C` (centres undefined): the growth is 103%. For the compound `CCCCCc1c(C)[nH]c(/C=C2\N=C(c3ccc[nH]3)C=C2Oc2ccc(Cl)cc2)c1C`, the growth was -40.3% [100 µM] (active). `NCCNc1nc2ccc(F)cc2c2c(=O)c3cc(F)ccc3sc12`: the growth was 21.2%. As for `CCCn1nc(-c2ccccc2)c2c(-c3ccccc3)onc2c1=O`, the growth was 69.6%. `O=S1(=O)NCCCN1CCNc1nccc(-c2c(-c3cccc(O)c3)nc3sccn23)n1`: the growth was 73.3%. As for `COc1ccc(C(=O)c2cc(OC)c(OC)c(OC)c2)cc1OC(=O)C(Cl)(Cl)Cl`, the figure is -45.3% (active). As for `O=c1nc(Nc2cccc(Cl)c2)oc2cc(Cl)oc(=O)c12`, the growth was 26.4%.

For the compound `Cc1[nH]c(-c2nc3ccccc3[nH]2)c(C)c1C(=O)N1CCOCC1`, the growth is 111%.

These data come from PubChem BioAssay (NCI).
